High-throughput results as filed in PubChem BioAssay.
Sampled rows, rich in hits. Any-hit rate of the full collection: about 0.49%.
EPAC1 agonist: EPAC1 (human) agonism; Potency, µM (doses to about 154 µM), hits mostly activators; AID 720707; EPAC1 agonist qHTS, biochemical assay; response scale: 100% = response to 6.5 mM cAMP; 360,000 tested, 0.073% active; also: nearly all actives have a fitted effect of over 60% in size
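EPAC1 100 nM, Rap1B–BODIPY-GDP 250 nM, unlabeled GDP 50 uM; compound titration; 5 min RT; kinetic read ex480/em540 at 5-min intervals ×30 min; data normalized to 6.5 mM cAMP agonist control.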
EPAC2 ag: activates human EPAC2 exchange factor; Q8WZA2; Potency, µM (top dose mostly 154 µM), usual class: activators; EPAC2 activation, biochemical qHTS; response scale: 100% = 6.5 mM cAMP response; 360,000 tested, 0.079% active; also: nearly all actives have a fitted effect of over 50% in size
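Exchange assay: 100 nM EPAC2 with 250 nM Rap1B-BODIPY-GDP and 50 uM GDP. Fluorescence (ex 480/em 540 nm) read every 5 min for 30 min at room temperature. Data normalized to 6.5 mM cAMP as agonist control.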
EPAC2 antag: blocks human EPAC2 exchange factor; EPAC2 GEF exchange of Rap1B-BODIPY-GDP, fluorescence; Q8WZA2; Potency, µM (highest dose often 114 µM), actives largely listed as inhibitors; 360,000 tested, 0.18% active; also: nearly all actives have a fitted effect of over 45% in size
EPAC1 antagonist: EPAC1 (human) antagonism; O95398; EPAC1 GEF assay, Rap1b-BODIPY-GDP exchange fluorescence; Potency, µM (doses to about 115 µM), actives largely listed as inhibitors; 360,000 tested, 0.14% active; AID 720709; also: nearly all actives have a fitted effect of over 50% in size
USP1-UAF1 inh: inhibitors of human USP1/UAF1 deubiquitinase. O94782. recombinant USP1/UAF1, Ub-Rhodamine cleavage fluorescence. Potency, µM (doses to about 57.1 µM), most hits filed as inhibitors. 390,000 tested, 0.23% active. AID 743255; also: nearly all actives have a fitted effect of over 60% in size
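USP1/UAF1 complex (1 nM) preincubated 15 min at room temperature with compound, then Ub-Rho substrate (150 nM final) added. Kinetic fluorescence at 480/540 nm over 6 reads at 60 s intervals; 50 mM HEPES pH 7.8, 0.5 mM EDTA, 0.1 mg/ml BSA, 1 mM TCEP, 0.01% Tween-20.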
Each line names hits and unclear results; the compound was inactive in the other large screens. Calls follow the shape of the dose curve; as a rule, active = well fitted curve in the direction sought with a large enough effect; inconclusive = small, poorly fitted or top-dose-only effect, or another doubt; inactive = no such curve, though single readings can be large; an effect the other way counts as inactive or inconclusive.

C1=C(c2ccc(-c3ccccc3)cc2)Nc2ncnn2C1c1ccco1 (configuration not stated)	EPAC1 agonist 89µM, EPAC2 ag 100µM, USP1-UAF1 inh 14µM
Cc1ccc(NC(=O)CSc2nc3ccc(NC(=O)CCc4ccccc4)cc3s2)cc1	none (no result: EPAC1 agonist, EPAC2 ag, EPAC2 antag, EPAC1 antagonist)
CCOc1ccccc1CNc1nc2ccccc2n1C	none
Cc1ccc(NCc2ccccc2OCc2ccccc2F)cc1	none
CCc1ccccc1NC(=O)CN1C(=O)COc2ccc(S(=O)(=O)N3CCCCCC3)cc21	none (no result: EPAC1 agonist, EPAC2 ag, EPAC2 antag, EPAC1 antagonist)
CCCCC(CC)C(=O)Nc1ccc(C#N)cc1 (configuration not stated)	none
Cc1ccccc1[C@@]1(C)ON(c2ccccc2C(F)(F)F)C1=O	EPAC2 antag inconclusive
CCOc1cccc(CNc2ccc(O)cc2)c1OCc1ccc(Cl)cc1	EPAC2 antag 35µM, EPAC1 antagonist 25µM, USP1-UAF1 inh 25µM
CCOC(=O)c1c(NC(=O)/C=C\C(=O)O)sc(C)c1-c1ccccc1	none
CC1=NCCN1S(=O)(=O)c1c(C(C)C)cc(C(C)C)cc1C(C)C	EPAC2 antag 79µM
COc1ccc(Cl)cc1S(=O)(=O)N1CCN=C1C	none
CCOC(=O)C1CCCCN1Cc1cccc(OCc2ccccc2)c1 (configuration not stated)	none
CCOc1cc(CNc2ccc(O)cc2)ccc1OCc1ccc(Cl)cc1Cl	EPAC2 antag 35µM, EPAC1 antagonist inconclusive, USP1-UAF1 inh 8.9µM
Cc1c(NS(=O)(=O)c2ccc(C(C)(C)C)cc2)c(=O)n(-c2ccccc2)n1C	none (no result: EPAC1 agonist, EPAC2 ag, EPAC2 antag, EPAC1 antagonist)
COc1cc(/C=C2\SC(=S)N(NS(=O)(=O)c3ccccc3)C2=O)cc(OC)c1OC	EPAC2 antag 50µM, EPAC1 antagonist inconclusive
O=C(Nc1ccccc1Cl)c1c(F)c(F)c(F)c(F)c1F	none
Cc1ccc(CNC(=O)NC2COc3ccccc3C2)cc1 (configuration not stated)	none (no result: EPAC1 agonist, EPAC2 ag, EPAC2 antag, EPAC1 antagonist)
COc1ccc2nc(NNC(=O)c3cc(=O)c4ccccc4o3)sc2c1	USP1-UAF1 inh 28µM
CCN(CCn1cccn1)Cc1c(C(=O)N2CCCCCCC2)nc2ccc(Cl)cn12	EPAC1 antagonist 22µM
CCCCC(CC)C(=O)Nc1ccc(Nc2ccccc2)cc1 (configuration not stated)	EPAC1 agonist 63µM
Cc1cc(C)cc(NC(=O)c2cc(S(=O)(=O)N3CCOCC3)cn2C)c1	none (no result: EPAC1 agonist, EPAC2 ag, EPAC2 antag, EPAC1 antagonist)
CCOc1ccccc1C(=O)NCC(c1cccs1)S(=O)(=O)c1ccc(F)c(C)c1 (configuration not stated)	none (no result: EPAC1 agonist, EPAC2 ag, EPAC2 antag, EPAC1 antagonist)
N#C/C(=C\c1coc2ccccc2c1=O)C(N)=S	none
CCCCCCc1cc2cc(C(=O)OCC)c(=O)oc2cc1O	none
CC1=C(C(=O)OC2CCCC2)C(c2ccccc2C(F)(F)F)CC(=O)N1 (configuration not stated)	none (no result: EPAC1 agonist, EPAC2 ag, EPAC2 antag, EPAC1 antagonist)
COCCCn1c(=O)/c(=C\c2ccccc2OC(C)C)s/c1=C(/C#N)C(=O)Nc1ccc(C(=O)O)cc1	EPAC1 agonist 112µM
O=C1/C(=C/c2ccccn2)SC(=S)N1NS(=O)(=O)c1ccccc1	none
O=C(CSc1nc(O)cc(=O)n1-c1ccccc1)Nc1ccc2c3c(cccc13)CC2	EPAC1 antagonist 79µM
CCOC(=O)C1CCCCN1Cc1cccc(Oc2ccccc2)c1 (configuration not stated)	EPAC2 antag 40µM
CCOc1ccccc1CNc1ccc(O)cc1	EPAC1 antagonist 4.5µM, USP1-UAF1 inh 16µM
N=c1c(S(=O)(=O)c2ccc(Br)cc2)cc2c(=O)n3ccccc3nc2n1C1CCCC1	EPAC2 antag 79µM
Cc1c(CCC(=O)O)c(=O)oc2cc3occ(-c4ccc(Cl)cc4)c3cc12	USP1-UAF1 inh inconclusive
COc1cc(/C=C(/C#N)c2nc(-c3cc4ccccc4oc3=O)cs2)ccc1O	none (no result: EPAC1 agonist, EPAC2 ag, EPAC2 antag, EPAC1 antagonist)
COc1cccc(/C=C2\SC(=S)N(NS(=O)(=O)c3ccccc3)C2=O)c1OC	EPAC2 antag inconclusive, EPAC1 antagonist 50µM
N#C/C(=C\c1coc2ccc(O)cc2c1=O)C(=O)Nc1nc2ccccc2s1	EPAC1 agonist 89µM, EPAC2 ag 32µM, USP1-UAF1 inh 25µM
C(=Cc1c[nH]c2ccccc12)c1nccc2ccccc12	USP1-UAF1 inh inconclusive
Oc1ccc(NCc2ccccc2OCc2ccccc2F)cc1	EPAC1 antagonist 79µM, USP1-UAF1 inh inconclusive
O=C(Nc1ccccc1N1CCOCC1)c1cccc2c(Br)cccc12	EPAC2 antag 14µM
CCCCCCc1cc2cc(C(=O)NC)c(=N)oc2cc1O	EPAC2 ag 100µM, USP1-UAF1 inh inconclusive
Cc1ccsc1C=Nc1ccc(O)cc1	EPAC2 antag 50µM, EPAC1 antagonist 35µM, USP1-UAF1 inh 2.2µM
O=C1NNC(c2ccccc2)=N/C1=C\c1ccccc1Cl	EPAC2 antag inconclusive, EPAC1 antagonist 40µM, USP1-UAF1 inh 18µM
Cc1sc(N)c(C(=O)c2ccccc2Cl)c1C	EPAC2 antag 32µM
O=C(Nc1ccc(N2CCOCC2)cc1)c1cccc2c(Br)cccc12	none
O=C(Nc1ccc(-c2cn3cccnc3n2)cc1)c1ccccc1F	none (no result: EPAC1 agonist, EPAC2 ag, EPAC2 antag, EPAC1 antagonist)
Fc1ccc(C2=CC(c3ccc(Br)o3)n3ncnc3N2)cc1 (configuration not stated)	EPAC1 agonist 100µM
NS(=O)(=O)c1ccc(NCc2ccccc2OCc2ccccc2F)cc1	none
Oc1ccc(NCc2ccccc2OCc2ccccc2Cl)cc1	USP1-UAF1 inh 32µM (no result: EPAC1 agonist, EPAC2 ag, EPAC2 antag, EPAC1 antagonist)
Cc1ccc2sc(NNC(=O)c3cc(=O)c4ccccc4o3)nc2c1C	USP1-UAF1 inh 32µM
Cc1c(CCC(=O)O)c(=O)oc2c(C)c3occ(-c4ccc(Cl)cc4)c3cc12	EPAC1 agonist inconclusive, EPAC2 ag inconclusive, EPAC1 antagonist 40µM, USP1-UAF1 inh inconclusive
O=C(NC1(O)C(=O)c2ccccc2C1=O)c1ccccc1	EPAC2 antag inconclusive, EPAC1 antagonist inconclusive, USP1-UAF1 inh 18µM
COc1ccc(C(=O)c2ccccc2Cl)cc1	none
COc1ccccc1C1SCCN1S(C)(=O)=O (configuration not stated)	EPAC2 ag 7.9µM
CCN(CC)C1=CC2=CC(=C(C#N)C#N)CCC2CC1 (configuration not stated)	EPAC1 agonist inconclusive, EPAC2 ag 100µM
CCCCN(C)C1=CC2=CC(=C(C#N)C#N)CCC2CC1 (configuration not stated)	EPAC1 agonist inconclusive
CC[C@@]1(c2ccccc2OC)ON(c2ccccc2C(F)(F)F)C1=O	EPAC2 antag 14µM
CCC(C)NC(=O)CCC(=O)N1Cc2ccccc2Oc2ncccc21 (configuration not stated)	none (no result: EPAC1 agonist, EPAC2 ag, EPAC2 antag, EPAC1 antagonist)
OCC[n+]1ccc(/C=C/c2c[nH]c3ccccc23)cc1	EPAC1 agonist inconclusive, EPAC2 ag inconclusive, USP1-UAF1 inh 28µM
O=C(NC1(O)C(=O)c2ccccc2C1=O)c1c(Cl)cccc1Cl	EPAC2 antag inconclusive, EPAC1 antagonist 50µM, USP1-UAF1 inh 28µM
CCn1c(CN2CCCCC2)nc2cc(NC(=O)c3cccc([N+](=O)[O-])c3)ccc21	none (no result: EPAC1 agonist, EPAC2 ag, EPAC2 antag, EPAC1 antagonist)
